Where “and” joins values, the source holds several entries; their conditions need not be identical. Identical values can stand only once. Compounds without any hit were thinned out: in the full panel of roughly 79,000, 15% have a hit. No stated cut-off is given here; in the data, active means growth inhibition above about 70%; inactive means the rest.
Assays:
[1] = NCI Yeast Anticancer Drug Screen. Data for the rad50 strain (AID 155);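 further: 0% = growth of vehicle-only cultures of the same strain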; conditions: S. cerevisiae rad50 strain growth inhibition, hits give high values; at 50.0 µM unless noted
Procedure, shortened: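 Vehicle-treated cultures provide the reference for the growth inhibition reported for compound-exposed, repair-deficient yeast.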

[2] = NCI Yeast Anticancer Drug Screen. Data for the mec2-1 strain (AID 157); conditions: S. cerevisiae mec2-1 strain, hits give high values; at 50.0 µM unless noted
Procedure, shortened: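 Each compound was tested on mec2-1 yeast, a strain altered in DNA damage repair or cell cycle control. Growth inhibition is reported relative to vehicle.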

[3] = NCI Yeast Anticancer Drug Screen. Data for the sgs1 mgt1 strain (AID 161);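 further: 0% = growth of cultures given vehicle only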; conditions: S. cerevisiae sgs1 mgt1 strain, hits give high values; at 50.0 µM unless noted
Procedure, shortened: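 Mutant yeast exposed to compound; growth scored against vehicle-only wells.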

[4] = NCI Yeast Anticancer Drug Screen. Data for the cln2 rad14 strain (AID 165);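 further: 0% = growth equal to vehicle treated cultures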; conditions: S. cerevisiae cln2 rad14 strain, hits give high values; at 50.0 µM unless noted
Procedure, shortened: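 Test compounds were added to cln2 rad14 yeast cultures; inhibition of growth was then determined by comparison with vehicle treatment.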

[5] = NCI Yeast Anticancer Drug Screen. Data for the bub3 strain (AID 167); conditions: S. cerevisiae bub3 mutant strain, hits give high values; at 50.0 µM unless noted
Procedure, shortened: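 Mutant yeast screening strain plus compound; vehicle-treated cultures serve as the 0% inhibition reference.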

[6] = NCI Yeast Anticancer Drug Screen. Data for the mlh1 rad18 strain (AID 175); conditions: S. cerevisiae mlh1 rad18 strain growth inhibition, hits give high values; at 50.0 µM unless noted
Procedure, shortened: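 Inhibition values reflect reduced growth of mutant yeast versus vehicle-treated controls following compound exposure; the mutations affect DNA damage repair.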

Measured: growth inhibition

COCCOC(=O)c1ccc(C)cc1
inactive: [1] 9.8% | [2] 17.8% | [3] 10.6% | [4] 14.8% | [5] 12.1% | [6] 8.1%

O=C1c2cccc3cc([N+](=O)[O-])cc(c23)C(=O)N1C(CO)(CO)CO
inactive: [1] 29.9% | [2] 12.6% | [3] 30.1% | [4] 27.5% | [5] 16% | [6] -4.45%

CCOC(=O)C(C#N)=C(C)C
inactive: [1] -12.6% and 26.9% | [2] 7.8% and 2.75% | [3] -2.55% and 17% | [4] -19.1% and -1.1% | [5] 0.65% and -13.8% | [6] 20.4% and 17.1%

Cc1cccc(C(=O)OCC2CCCO2)c1 (centres undefined)
inactive: [1] -0.2% | [2] 11.7% | [3] 8.15% | [4] -22.6% | [5] 8.8% | [6] -3.4%

— PubChem BioAssay (NCI)
